TGFb SMAD3 inh = blocks TGF-b signaling; actives 1.2% (n = 410,000); HepG2 CAGA-GFP TGF-b/SMAD3 reporter, GFP fluorescence, 18 h; TGF-beta stimulated, 500 pg/mL final; AID 588855; Potency, µM (series often up to 46.1 µM), without a hit: at the highest dose activity, negative = inhibition, hits mostly inhibitors; further: on the % scale 0 is the no-effect control and ±100 the full control effect; nearly all actives have a fitted effect of over 65% in size
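Inhibition was scored as loss of TGF-beta-induced (500 pg/mL final, 18 hours, 37 degrees C) GFP in HEPG2 cells carrying a CAGA-GFP reporter, in DMEM with 1% FBS. Well GFP was summed per cell; Activity was normalised to unstimulated and stimulated DMSO wells, then concentration-response fitting.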
HepG2 viability = counter-screen for TGF-b inhibitors: cytotoxicity in HepG2 cells; HepG2 CAGA-GFP viability, ATP luminescence, 18 h; Potency, µM (doses to about 46.1 µM), for the others: top-dose activity change, negative = cytotoxicity, actives largely listed as cytotoxic; actives 0.76% (n = 410,000)
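HepG2 CAGA-GFP cells (1000/well, DMEM with 1% FBS) received compound, then TGF-beta at 500 pg/mL final, and were incubated 18 hours at 37 degrees C. Viability was read by CellTiter-Glo luminescence. Media-only wells were set as complete cell-killing and DMSO as no toxicity.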
HT1080 IDH1KD tx = kills HT-1080 cells with IDH1 knockdown | HT-1080 IDH1 knockdown viability, ATP luminescence, 48 h | Potency, µM (series often up to 46.1 µM), inactives show at the highest dose activity, negative = toxicity, hits mostly cytotoxic | actives 2% (n = 360,000);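 further: 0% = DMSO wells and -100% = cell-free medium wells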
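IDH1KD HT-1080 cells, 750/well, RPMI + 5% FBS; compound pinned after 2 h settling; 48 h, 37 °C; CellTiter-Glo luminescence; % activity normalised to DMSO and no-cell wells; curves fitted, classed by r2 and efficacy.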
DT40 TDP1 no CPT = qHTS for Inhibitors of human tyrosyl-DNA phosphodiesterase 1 (TDP1): qHTS in cells in absence of CPT. Potency, µM (series often up to 46.2 µM), for the others: at the highest dose activity change, negative = growth inhibition, actives largely listed as inhibitors. actives 15% (n = 420,000). DT40 Tdp1-/- hTDP1 cells, no CPT, ATP luminescence, 48 h; further: on the % scale 0 is the no-effect control and ±100 the full control effect; nearly all actives have a fitted effect of over 55% in size
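Chicken DT40 Tdp1-/- cells complemented with human TDP1, screened without camptothecin (DMSO vehicle only), 400 cells/well. Compounds pin-transferred, cells incubated at 37 °C for at least 48 hr. Growth read as ATP-dependent luminescence (CellTiter-Glo, 30 min at RT).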
HT1080-NT tox = kills 2HG-producing HT-1080-NT fibrosarcoma cells | HT-1080-NT fibrosarcoma viability, CellTiter-Glo ATP luminescence, 48 h | Potency, µM (series often up to 46.1 µM), for inactives: at the top dose activity, negative = less viability, usual class: cytotoxic | actives 1.6% (n = 360,000);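 further: NT is the 2HG producing partner of a matched IDH1 knockdown line; 0% = DMSO-treated cells and -100% = media-only wells without cells; nearly all actives have a fitted effect of over 55% in size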
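A 48-hour cytotoxicity screen used HT-1080-NT cells plated 2 hours before compound delivery. ATP-based CellTiter-Glo luminescence measured viability, normalized to DMSO and no-cell controls.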
DT40 TDP1 CPT = DT40-hTDP1 cell growth loss with CPT | AID 686979 | Potency, µM (titrated, usually from 46.2 µM), for inactives: at the top dose activity change, negative = growth inhibition, most hits filed as inhibitors | chicken DT40 Tdp1-/-;hTDP1 cells + 20 nM CPT, ATP luminescence, 48 h | actives 12% (n = 420,000); further: on the % scale 0 is the no-effect control and ±100 the full control effect; nearly all actives have a fitted effect of over 55% in size
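Chicken DT40 Tdp1-/- cells complemented with human TDP1, 400 cells/well, exposed to compounds plus 20 nM camptothecin for at least 48 h at 37 C; viability read as ATP content by CellTiter-Glo luminescence.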
Starred values were filed as active, the others as inactive. Hits are enriched below; roughly 17% of the tested compounds scored in any of these assays. The call rests on the fitted dose curve; in most records, active means well fitted curve in the direction sought with a large enough effect; inconclusive means small, poorly fitted or top-dose-only effect, or another doubt; inactive means no such curve, though single readings can be large; an effect the other way counts as inactive or inconclusive. Potency means the concentration at half of the fitted maximal effect.

CCCCN1CC(C)(C)[C@H](CC(=O)NC)C1=O was read as TGFb SMAD3 inh -1%, HepG2 viability -1%, HT1080 IDH1KD tx 3%, DT40 TDP1 no CPT -5%, HT1080-NT tox 18% and DT40 TDP1 CPT 9%.
O=C(c1ccco1)N1CCN(c2nc(-c3ccc(F)cc3)cs2)CC1 was read as TGFb SMAD3 inh -7%, HepG2 viability -13%, HT1080 IDH1KD tx -19%, DT40 TDP1 no CPT -24%, HT1080-NT tox -9% and DT40 TDP1 CPT inconclusive.
Screening Clc1ccc(OCCCCCN2CCCC2)c(Br)c1 returned TGFb SMAD3 inh inconclusive, HepG2 viability 0%, HT1080 IDH1KD tx inconclusive, DT40 TDP1 no CPT 23µM*, HT1080-NT tox inconclusive and DT40 TDP1 CPT inconclusive.
Screening O=C(Cn1nc(C(=O)O)c2ccccc2c1=O)Nc1ccc(Cl)c(S(=O)(=O)N2CCOCC2)c1 returned TGFb SMAD3 inh 16%, HepG2 viability -14%, HT1080 IDH1KD tx -13%, DT40 TDP1 no CPT -18%, HT1080-NT tox -1% and DT40 TDP1 CPT -25%.
Screening COc1ccc(S(=O)(=O)Nc2cccc(S(=O)(=O)N3CCCCCC3)c2)cc1 returned TGFb SMAD3 inh -17%, HepG2 viability 12%, HT1080 IDH1KD tx -3%, DT40 TDP1 no CPT inconclusive, HT1080-NT tox -5% and DT40 TDP1 CPT -6%.
Cc1ccc(CSc2nc3c(c(=O)[nH]2)CCC3)cc1 was read as TGFb SMAD3 inh 19%, HepG2 viability -4%, HT1080 IDH1KD tx 17%, DT40 TDP1 no CPT -4%, HT1080-NT tox 1% and DT40 TDP1 CPT -7%.
Screening Cc1cccc(OCCn2c(=S)[nH]c3ccccc32)c1 returned TGFb SMAD3 inh -18%, HepG2 viability -27%, HT1080 IDH1KD tx inconclusive, DT40 TDP1 no CPT inconclusive, HT1080-NT tox -15% and DT40 TDP1 CPT 23µM*.
O=C(c1ccccc1Cl)N1CCCC(c2nc3c(nnn3Cc3ccc(F)cc3F)c(=O)[nH]2)C1 (centres undefined) was read as TGFb SMAD3 inh -20%, HepG2 viability -24%, DT40 TDP1 no CPT inconclusive and DT40 TDP1 CPT inconclusive.
Cc1ccc(-c2nn(CC(=O)NCc3cc(-c4nn(C)c(=O)c5ccccc45)ccc3C)c(=O)c3ccccc23)cc1 was read as TGFb SMAD3 inh 0%, HepG2 viability 3.5µM*, HT1080 IDH1KD tx inconclusive, DT40 TDP1 no CPT 13µM*, HT1080-NT tox inconclusive and DT40 TDP1 CPT 15µM*.
For COc1ccccc1N1CCN(c2ccc3c(c2)S(=O)(=O)c2cccc(C(=O)NCC4CC4)c2C3=O)CC1 the results were TGFb SMAD3 inh 0%, HepG2 viability 3%, HT1080 IDH1KD tx -9%, DT40 TDP1 no CPT 7.3µM*, HT1080-NT tox -6% and DT40 TDP1 CPT 18µM*.
For O=C1c2ccccc2C(c2nnnn2-c2ccc3ccccc3c2)N1C1CC1 (centres undefined) the results were HT1080 IDH1KD tx 9%, DT40 TDP1 no CPT -30%, HT1080-NT tox 14% and DT40 TDP1 CPT -20%.
For Cc1[nH]c(=O)c(C(=O)/C=C/c2ccccc2F)c2c1CCCC2 the results were TGFb SMAD3 inh inconclusive, HepG2 viability -85%, HT1080 IDH1KD tx 7.9µM*, DT40 TDP1 no CPT 3.3µM*, HT1080-NT tox 7.9µM* and DT40 TDP1 CPT 4.6µM*.
`CC1CCN(C(=O)C2CCN(S(=O)(=O)c3cc(Cl)ccc3Cl)CC2)CC1` gave TGFb SMAD3 inh -13%, HepG2 viability -3%, HT1080 IDH1KD tx -1%, DT40 TDP1 no CPT 21µM*, HT1080-NT tox 3% and DT40 TDP1 CPT inconclusive.
`CC(C)CC(N)c1csc(NC(=O)c2cc(C(C)(C)C)nn2Cc2ccccc2)n1` (centres undefined) gave TGFb SMAD3 inh inconclusive, HepG2 viability 11µM*, HT1080 IDH1KD tx 16µM*, DT40 TDP1 no CPT 8.2µM*, HT1080-NT tox 12µM* and DT40 TDP1 CPT 7.3µM*.
For CCN1CCN(C(=O)c2ccc3c(c2)N(Cc2ccc(Cl)cc2)C(=O)c2ccccc2S3=O)CC1 (centres undefined) the results were TGFb SMAD3 inh inconclusive, HepG2 viability -31%, DT40 TDP1 no CPT inconclusive and DT40 TDP1 CPT inconclusive.
For CCN(CC)S(=O)(=O)c1ccc(F)cc1 the results were TGFb SMAD3 inh -8%, HepG2 viability -5%, HT1080 IDH1KD tx 8%, DT40 TDP1 no CPT -6%, HT1080-NT tox 7% and DT40 TDP1 CPT 2%.
For COc1ccc(C(=O)C2CCCN(Cc3c[nH]c4ccccc34)C2)c(OC)c1 (centres undefined) the results were TGFb SMAD3 inh inconclusive, HepG2 viability -55%, HT1080 IDH1KD tx inconclusive, DT40 TDP1 no CPT 9.2µM*, HT1080-NT tox inconclusive and DT40 TDP1 CPT 7.3µM*.
CCOc1ccc(/C=N/N2C(=O)C(CC(=O)Nc3ccc(F)cc3F)SC2=NC)cc1OC (centres undefined) was read as TGFb SMAD3 inh 3%, HepG2 viability -1%, HT1080 IDH1KD tx 0%, DT40 TDP1 no CPT inconclusive, HT1080-NT tox -7% and DT40 TDP1 CPT inconclusive.
Cc1ccc(N(C(=O)c2snc(C(N)=O)c2N)C(C(=O)NCC2CCCO2)c2ccc3ncccc3c2)cc1 (centres undefined) was read as TGFb SMAD3 inh -20%, HepG2 viability -50%, HT1080 IDH1KD tx -12%, DT40 TDP1 no CPT -28%, HT1080-NT tox -17% and DT40 TDP1 CPT inconclusive.
`O=C(NCCO)c1cccc(-c2cnc3cccnn23)c1` gave TGFb SMAD3 inh -5%, HepG2 viability -26%, HT1080 IDH1KD tx 23%, DT40 TDP1 no CPT inconclusive, HT1080-NT tox 20% and DT40 TDP1 CPT inconclusive.
CC(=O)Nc1ccc(NC(=O)c2c(C)nn(Cc3ccccc3)c2Cl)cc1 was read as TGFb SMAD3 inh 0%, HepG2 viability -5%, HT1080 IDH1KD tx 22%, DT40 TDP1 no CPT 1.2µM*, HT1080-NT tox 4% and DT40 TDP1 CPT 13µM*.
Cc1ccc(NC(=S)NNC(=O)C2CC2c2ccc(C)cc2)cc1 (centres undefined) was read as TGFb SMAD3 inh 14%, HepG2 viability 3%, HT1080 IDH1KD tx 1%, DT40 TDP1 no CPT -16%, HT1080-NT tox 0% and DT40 TDP1 CPT 2%.
Clc1ccc2nccnc2c1 was read as TGFb SMAD3 inh inconclusive, HepG2 viability 14µM*, DT40 TDP1 no CPT 0.79µM* and DT40 TDP1 CPT 1µM*.
Screening CC(=O)OC(COC1C[C@@H]2CC[C@@]1(C)C2(C)C)C[N+]1(C)CCCCC1 (some centres undefined) returned TGFb SMAD3 inh -13%, HepG2 viability -11%, HT1080 IDH1KD tx -8%, DT40 TDP1 no CPT 18µM*, HT1080-NT tox -2% and DT40 TDP1 CPT inconclusive.
For COc1ccccc1N(CC(=O)N1CCCC1)S(=O)(=O)c1cc([N+](=O)[O-])ccc1Cl the results were TGFb SMAD3 inh -4%, HepG2 viability 0%, HT1080 IDH1KD tx 5%, DT40 TDP1 no CPT inconclusive, HT1080-NT tox 2% and DT40 TDP1 CPT 16µM*.
Cc1cc(Cl)ccc1-c1nc(NC(C)C)nc2ccsc12 was read as TGFb SMAD3 inh 11%, HepG2 viability -11%, HT1080 IDH1KD tx 0%, DT40 TDP1 no CPT 23µM*, HT1080-NT tox -2% and DT40 TDP1 CPT 18µM*.

Bioassay records: PubChem BioAssay, National Center for Advancing Translational Sciences (NCATS)
